Active and inactive are the calls of the source.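 How the source made its calls, unless noted: active means fluorescence slope after compound addition differing from the mean of all tested samples at 99.7% confidence, mostly higher but some lower; inactive means the rest.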
Key:
[1] = inhibitors of TNFa-induced NFkB p65 translocation, primary screen, imaging, HUVEC, MLSMR starter and 10KST1 sets (AID 438;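 active means inhibition above 20% together with a positive visual image hit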;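 further: compound added about 3h40 before a 20 min TNFalpha stimulation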;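 on inhibition: signal is the nuclear over cytoplasmic p65 intensity ratio per well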); details: HUVEC TNFa-induced p65 nuclear translocation; cell count: measured here: nuclei count (cytotoxicity indicator), at 2.08 µM; inhibition: at 2 µM, stronger effect = higher value, 0% TNFa-plus-vehicle, 100% no-TNFa wells
[2] = inhibitors of mutant huntingtin aggregation, primary screen, imaging, exon1htt(103Q)mCFP cells, high-content imaging (AID 483;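 active means visual image review flags a hit and inhibition of aggregation exceeds 20%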;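 further: compound exposure lasted 3 days before fixation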;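 on nuclei count: percent of the per-plate median nuclei count of sample wells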); details: exon1htt(103Q)mCFP cell line, aggregate imaging, at 2 µM; inhibition of aggregation: stronger effect = higher value; nuclei count: measured here: cell count, toxicity
[3] = inhibitors of E-selectin induction by TNFa, primary screen, imaging, HUVEC, immunofluorescence, MLSMR starter and 10KST1 sets (AID 487;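 active means visually confirmed hit in the image check and inhibition above 20%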;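 on inhibition: signal is fraction of cell area covered by stained E-selectin grains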;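 on nuclei count: 100% = median nuclei count of all wells on the same plate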); details: HUVEC TNFalpha-induced E-selectin immunofluorescence imaging, at 2 µM; inhibition: stronger effect = higher value; nuclei count: measured here: cell number, toxicity
[4] = DUSP6 inhibitors restoring Erk phosphorylation by chemical complementation, primary imaging in DUSP6-transfected HeLa (AID 609;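 active means compounds giving at least 50% inhibition in the cell-based MKP-3 phosphatase rescue imaging test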;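 on inhibition: phospho-Erk level distribution per well compared with pooled transfected vehicle control wells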); details: HeLa MKP-3 transfected, phospho-Erk imaging KS statistic, at 10 µM, cells stimulated with TPA for 15 min
[5] = molecular target: Dual specificity protein phosphatase 6 (Homo sapiens) (UniProt Q16828); assay: as above; details: HeLa MKP-3 transfected, phospho-Erk imaging KS statistic; at 10 µM; stronger effect = higher value; cells stimulated with TPA for 15 min
[6] = molecular target: Voltage-gated potassium channel subunit beta-2 (Rattus norvegicus) (UniProt P62483); assay: KvBeta enzyme negative modulators, primary screen, biochemical, NADPH fluorescence (AID 622;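 active means fluorescence slope higher than the sample average by over 3 SD, cut at about -0.22 in these data, passing the limit was not always enough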;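 further: slope of raw intensity against log time taken from 70 to 1610 s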); details: recombinant KvBeta, 4-cyanobenzaldehyde reduction, at 10 µM, stronger effect = higher value
[7] = molecular target: Voltage-gated potassium channel subunit beta-2 (Rattus norvegicus) (UniProt P62483); assay: KvBeta positive modulators, primary screen, biochemical, NADPH fluorescence (AID 623;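 active means NADPH fluorescence slope more negative than the mean of all samples by about 3 SD, 99.7% confidence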;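 further: fluorescence intensity change per second fitted from 20 to 320 s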); details: Recombinant KvBeta, NADPH fluorescence decrease slope, 10 min; at 10 µM; stronger effect = lower value
[8] = molecular target: Alpha-2C adrenergic receptor (Homo sapiens) (UniProt P18825); assay: modulators of alpha2C/GIRK thallium flux, primary screen, cell-based, HEK293 alpha2C/GIRK1/2 (AID 624;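 active means fluorescence slope after compound addition differing from the mean of all screened samples at 99.7% confidence, in either direction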;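 further: slope of fluorescence ratio to pre-addition baseline per second over 15 to 24 s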); details: thallium flux BTC fluorescence, at 10 µM, actives lie on both sides
[9] = molecular target: Muscarinic acetylcholine receptor M4 (Homo sapiens) (UniProt P08173); assay: compounds altering M4/GIRK thallium flux, either direction, primary screen, M4 allosteric agonist project, cell-based, HEK293 M4/GIRK, BTC-AM (AID 625); details: at 10 µM, actives lie on both sides;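 further: thallium influx through GIRK channels coupled to M4 in HEK293 cells with BTC-AM dye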
[10] = inhibitors of larval lipid processing in zebrafish, primary screen, whole organism, PED6 fluorescence, gall bladder and intestine (AID 686;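 active means a full or partial loss of lipid-probe fluorescence in the fish gall bladder, intestine or both, judged by eye; inactive means no fluorescence loss, or compound toxic to the fish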;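 further: larvae 5 to 7 days old with five fish per well; signal comes from phospholipase A2 cleavage of quenched PED6 carried via bile; overnight exposure to compound and PED6 before scoring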); details: Zebrafish larvae PED6 lipid processing, fluorescence scoring; screened at 20 µM (by protocol)
[11] = inhibitors of Chlamydomonas gravitaxis, primary screen, whole organism, Chlamydomonas reinhardtii, WT vs cilia-less mutant, absorbance, 96-well (AID 463189;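 active means inhibition at or above 50% relative to wild type and mutant plate controls; inactive means inhibition below 50%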;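 further: 0% = wild type cc124 cells in DMSO and 100% = ciliumless bld1 mutant cells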); details: OD600 absorbance, 2 days, at 10 µM, stronger effect = higher value
[12] = inhibitors of Sendai virus-induced IRF3 signaling, primary screen, TLR/RLR signaling modifier project, cell-based, Sendai virus stimulus, luciferase, 10K MLSCN set (AID 602276;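 active means inhibition at or above 50% at 10 µM; inactive means inhibition below 50%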;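 further: firefly luciferase from ISG56 promoter only with Renilla not read in this screen; 0% = Sendai virus plus DMSO and 100% = medium plus DMSO without virus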); details: HEK293 RL24 IRF3 luciferase reporter, at 10 µM, stronger effect = higher value
[13] = inhibitors of poly I:C-induced TLR3 signaling, primary screen, cell-based, poly I:C stimulus, luciferase, 10K MLSCN set (AID 602277;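 active means inhibition of the reporter signal at or above 50%; inactive means inhibition below 50%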); details: HEK293-TLR3 RL24 IRF3 luciferase reporter, at 10 µM, stronger effect = higher value
[14] = measured here: cell density z-score
[15] = measured here: nuclear c-Myc green intensity z-score
[16] = measured here: nuclear pErk red intensity z-score, stronger effect = higher value

Muscarinic acetylcholine receptor M4 (Homo sapiens), sequence (P08173 whole entry, looked up): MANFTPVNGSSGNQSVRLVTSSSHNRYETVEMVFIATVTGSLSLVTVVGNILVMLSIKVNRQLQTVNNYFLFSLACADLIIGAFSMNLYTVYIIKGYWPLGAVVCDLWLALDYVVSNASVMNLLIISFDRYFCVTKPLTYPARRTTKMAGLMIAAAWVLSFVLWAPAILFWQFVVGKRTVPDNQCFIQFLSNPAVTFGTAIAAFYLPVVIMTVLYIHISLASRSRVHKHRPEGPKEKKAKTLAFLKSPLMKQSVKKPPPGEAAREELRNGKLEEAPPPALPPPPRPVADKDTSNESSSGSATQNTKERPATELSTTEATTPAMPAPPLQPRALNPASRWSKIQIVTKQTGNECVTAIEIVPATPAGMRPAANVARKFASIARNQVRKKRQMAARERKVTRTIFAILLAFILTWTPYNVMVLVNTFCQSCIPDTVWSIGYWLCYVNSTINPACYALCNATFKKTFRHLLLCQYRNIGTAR
Voltage-gated potassium channel subunit beta-2 (Rattus norvegicus), sequence (P62483 whole entry, looked up): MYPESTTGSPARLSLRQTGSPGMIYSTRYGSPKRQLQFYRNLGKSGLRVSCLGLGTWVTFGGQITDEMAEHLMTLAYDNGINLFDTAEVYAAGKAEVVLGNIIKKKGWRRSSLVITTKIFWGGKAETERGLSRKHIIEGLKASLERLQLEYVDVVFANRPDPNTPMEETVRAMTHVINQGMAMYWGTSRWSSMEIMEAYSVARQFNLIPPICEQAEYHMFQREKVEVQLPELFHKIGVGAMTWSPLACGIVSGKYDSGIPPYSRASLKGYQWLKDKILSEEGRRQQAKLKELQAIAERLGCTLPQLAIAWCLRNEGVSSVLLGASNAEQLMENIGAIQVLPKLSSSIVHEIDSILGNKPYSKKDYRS
Alpha-2C adrenergic receptor (Homo sapiens), sequence (P18825 whole entry, looked up): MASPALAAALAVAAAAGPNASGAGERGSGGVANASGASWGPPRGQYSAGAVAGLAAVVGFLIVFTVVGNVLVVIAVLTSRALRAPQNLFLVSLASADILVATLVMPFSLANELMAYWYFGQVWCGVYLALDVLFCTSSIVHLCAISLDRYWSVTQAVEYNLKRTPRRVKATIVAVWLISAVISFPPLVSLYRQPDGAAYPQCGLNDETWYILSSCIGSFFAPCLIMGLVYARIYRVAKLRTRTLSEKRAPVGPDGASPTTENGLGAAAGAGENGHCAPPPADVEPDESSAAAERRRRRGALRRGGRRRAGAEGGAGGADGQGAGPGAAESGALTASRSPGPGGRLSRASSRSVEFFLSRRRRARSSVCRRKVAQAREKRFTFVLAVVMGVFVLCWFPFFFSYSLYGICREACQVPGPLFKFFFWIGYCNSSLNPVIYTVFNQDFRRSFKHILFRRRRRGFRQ
Dual specificity protein phosphatase 6 (Homo sapiens), sequence (Q16828 whole entry, looked up): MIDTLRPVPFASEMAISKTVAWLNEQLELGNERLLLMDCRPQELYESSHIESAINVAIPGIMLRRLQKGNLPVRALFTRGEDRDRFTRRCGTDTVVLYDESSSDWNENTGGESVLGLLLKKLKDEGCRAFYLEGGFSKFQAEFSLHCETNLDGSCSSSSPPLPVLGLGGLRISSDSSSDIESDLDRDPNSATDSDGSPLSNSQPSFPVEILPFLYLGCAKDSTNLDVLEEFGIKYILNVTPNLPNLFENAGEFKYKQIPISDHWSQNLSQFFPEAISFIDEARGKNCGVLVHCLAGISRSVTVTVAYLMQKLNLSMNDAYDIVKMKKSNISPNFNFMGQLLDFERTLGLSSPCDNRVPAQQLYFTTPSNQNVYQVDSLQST

Structure (SMILES) | cell count [1] | inhibition [1] | inhibition of aggregation [2] | nuclei count [2] [%] | inhibition [3] | nuclei count [3] [%] | z-score [4, 14] | z-score [4, 15] | z-score [4, 16] | inhibition [5] | fluorescence slope [6] | NADPH fluorescence slope [7] | slope [8] | fluorescence slope [9] | outcome [10] | inhibition [11] | inhibition [12] | inhibition [13]
CC(C)c1nc(NCC2CCCO2)c(C#N)c2c1COC(C)(C)C2 (stereo not given) | 354 | -4.5% (inactive) | 6.9% (inactive) | 86.9 | -236% (inactive) | 132 | -0.206 | -0.66 | -0.111 | -8.59% (inactive) | -0.461 (inactive) | -9.6e-05 (inactive) | 0.00432 (inactive) | 0.00335 (inactive) | inactive | -3.7% (inactive) | 20.5% (inactive) | 25.1% (inactive)
CCOC(=O)Cc1nnc(Nc2cccc(O)c2)c2ccccc12 | 621 | -1.7% (inactive) | -13.1% (inactive) | 99.2 | -46.3% (inactive) | 131 | -1.97 | 0.184 | 0.582 | -15.1% (inactive) | -0.457 (inactive) | -9.4e-05 (inactive) | 0.00496 (inactive) | 0.0057 (inactive) | inactive | -9.07% (inactive) | 0.504% (inactive) | -8.25% (inactive)
N#Cc1nc(COc2ccc(Br)cc2)oc1N1CCCC1 | 482 | -2.8% (inactive) | -13.8% (inactive) | 111 | 14.5% (inactive) | 132 | -1.92 | 1.26 | 1.21 | 6.04% (inactive) | -0.434 (inactive) | -7e-05 (inactive) | 0.00386 (inactive) | 0.00636 (inactive) | inactive | -0.7% (inactive) | 12.8% (inactive) | 1.37% (inactive)
CCSc1nc(O)c(C2OC(=O)c3c2ccc(OC)c3OC)c(=O)n1-c1ccccc1 (stereo not given) | 504 | 5.8% (inactive) | -6.1% (inactive) | 108 | -157% (inactive) | 146 | 0.533 | 0.786 | -0.555 | 1.98% (inactive) | -0.416 (inactive) | -4.4e-05 (inactive) | 0.00632 (inactive) | 0.00691 (inactive) | inactive | -7.19% (inactive) | 13.8% (inactive) | 25.6% (inactive)
O=C(NCC(F)(F)F)N1CCOCC1 | 663 | 11.2% (inactive) | 14.7% (inactive) | 106 | -23.9% (inactive) | 102 | 0.272 | 0.0222 | 0.9 | -13.3% (inactive) | -0.508 (inactive) | -3.8e-05 (inactive) | 0.0049 (inactive) | 0.00517 (inactive) | inactive | 33.2% (inactive) | 9.24% (inactive) | 15.3% (inactive)
O=C1C2CC=C(Cl)CC2C(=O)N1CNc1ccccn1 (stereo not given) | 549 | -1.9% (inactive) | 21.8% (inactive) | 86.4 | -24.7% (inactive) | 118 | -0.409 | 1.18 | -0.807 | 1.98% (inactive) | -0.446 (inactive) | -1.4e-05 (inactive) | 0.00475 (inactive) | 0.00609 (inactive) | inactive | -11.9% (inactive) | 11.3% (inactive) | 18.2% (inactive)
Cc1cc(C)c2c(N)c(C(=O)c3ccccc3)oc2n1 | 544 | -4.5% (inactive) | 6.6% (inactive) | 96.6 | -33.5% (inactive) | 134 | -0.541 | 1.87 | 0.479 | -3.95% (inactive) | -0.437 (inactive) | -2.9e-05 (inactive) | 0.00545 (inactive) | 0.00618 (inactive) | inactive | 14.6% (inactive) | -2.38% (inactive) | -28.6% (inactive)
CCN(CC)CCN1C(=O)C(O)=C(C(=O)c2cccs2)C1c1ccccn1 (stereo not given) | 503 | 1.8% (inactive) | -4.1% (inactive) | 102 | -7.4% (inactive) | 120 | -0.956 | 0.653 | -1.67 | -0.608% (inactive) | -0.468 (inactive) | -0.000108 (inactive) | 0.00594 (inactive) | 0.0052 (inactive) | inactive | -9.88% (inactive) | 4.53% (inactive) | 12% (inactive)
CC(C)C(=O)N1CCN(c2nc(-c3ccccc3)c3c(c2C#N)CCCC3)CC1 | 615 | -2.8% (inactive) | 0.5% (inactive) | 89.1 | -17.1% (inactive) | 122 | 0.333 | 0.332 | -0.342 | -7.67% (inactive) | -0.377 (inactive) | -9.2e-05 (inactive) | 0.0045 (inactive) | 0.00499 (inactive) | inactive | 5.67% (inactive) | -7.38% (inactive) | 17.9% (inactive)
COc1ccc(N2CCN(c3nc4c(c(=O)[nH]c(=O)n4C)n3CCCc3ccccc3)CC2)cc1 | 636 | 6.6% (inactive) | 2.8% (inactive) | 100 | -69.3% (inactive) | 112 | 0.546 | -1.43 | 0.632 | 14.7% (inactive) | -0.429 (inactive) | -3.7e-05 (inactive) | 0.0083 (inactive) | 0.0059 (inactive) | inactive | 1.13% (inactive) | 12.8% (inactive) | 18.8% (inactive)
Cn1c(=O)c2c(nc(NCc3ccc4c(c3)OCO4)n2Cc2ccccc2F)n(C)c1=O | 651 | -4.2% (inactive) | 37.8% (active) | 50.9 | -161% (inactive) | 126 | -0.011 | -1.47 | 0.345 | 1.9e-07% (inactive) | -0.45 (inactive) | -0.000288 (inactive) | 0.00635 (inactive) | 0.00703 (inactive) | inactive | 38.3% (inactive) | -2.97% (inactive) | 10.4% (inactive)
CC(=O)Nc1ccc(-c2cc3ccccc3o2)cc1 | 572 | -3.8% (inactive) | -5.2% (inactive) | 112 | 11% (inactive) | 138 | -0.412 | 2.18 | 0.0674 | -0.233% (inactive) | -0.468 (inactive) | -0.00011 (inactive) | 0.00496 (inactive) | 0.00556 (inactive) | inactive | 17.4% (inactive) | -24.7% (inactive) | -112% (inactive)
CC(CN1CCN(C)CC1)OC(=O)c1ccc(Cl)cc1Cl (stereo not given) | 495 | 2.7% (inactive) | -4.3% (inactive) | 89.3 | 5.7% (inactive) | 93.6 | 0.0987 | 0.463 | -0.406 | -0.624% (inactive) | -0.4 (inactive) | -7.7e-06 (inactive) | 0.00282 (inactive) | 0.00468 (inactive) | inactive | 136% (active) | 11.3% (inactive) | 23.1% (inactive)
COc1ccc(OC)c(C2/C(=C(\O)c3ccc4c(c3)OCCO4)C(=O)C(=O)N2CCCN(C)C)c1 (stereo not given) | 490 | -0.9% (inactive) | -12.7% (inactive) | 115 | -76.5% (inactive) | 130 | 0.935 | 0.819 | -1.07 | 18.2% (inactive) | -0.459 (inactive) | -0.000132 (inactive) | 0.0076 (inactive) | 0.00426 (inactive) | inactive | 40.2% (inactive) | 11% (inactive) | 23.3% (inactive)
CC(NC(=O)NCCCC(=O)O)(C(F)(F)F)C(F)(F)F | 582 | -3.7% (inactive) | 8.7% (inactive) | 98.1 | -76% (inactive) | 122 | -0.792 | -0.179 | 1.85 | -2.09% (inactive) | -0.428 (inactive) | -1.9e-05 (inactive) | 0.00567 (inactive) | 0.00478 (inactive) | inactive | 11.9% (inactive) | 18.9% (inactive) | 21.7% (inactive)
CC(=O)C1=C(NC(=O)c2ccccc2F)C[C@@H]2[C@H]1C2(C)C | 511 | 0.8% (inactive) | -2.1% (inactive) | 99.3 | -94.2% (inactive) | 126 | 0.289 | -1.02 | 0.959 | 11.9% (inactive) | -0.395 (inactive) | -7.2e-05 (inactive) | 0.00586 (inactive) | 0.00577 (inactive) | inactive | 13.1% (inactive) | -7.48% (inactive) | -10.2% (inactive)
COc1ccccc1C1(CC(=O)N2CCOCC2)CCOC(C(C)C)C1 (stereo not given) | 506 | -6.5% (inactive) | -10.9% (inactive) | 102 | 3.2% (inactive) | 131 | 0.755 | 0.316 | 1.01 | 5.95% (inactive) | -0.414 (inactive) | -4.7e-05 (inactive) | 0.00593 (inactive) | 0.00519 (inactive) | inactive | 12.8% (inactive) | -1.02% (inactive) | -0.559% (inactive)
CCCCCC1CC(CC#CCN2CCOCC2)C(=O)O1 (stereo not given) | 620 | -2.8% (inactive) | 10.5% (inactive) | 90.2 | -6.1% (inactive) | 128 | 0.645 | -0.292 | 0.592 | 3.49% (inactive) | -0.452 (inactive) | -4.2e-05 (inactive) | 0.00528 (inactive) | 0.00481 (inactive) | inactive | -4.86% (inactive) | -1.94% (inactive) | 10.9% (inactive)
COCCNC(=O)c1c(N)n(CCC2=CCCCC2)c2nc3ccccc3nc12 | 661 | -11.4% (inactive) | -0.5% (inactive) | 101 | -22.2% (inactive) | 149 | 1.39 | -1.83 | -0.195 | 20.2% (inactive) | -0.0792 (inactive) | -5.5e-06 (inactive) | 0.00496 (inactive) | 0.00724 (inactive) | inactive | 25.3% (inactive) | 6.4% (inactive) | 8.21% (inactive)
CN1C(=O)c2c(sc3c2CCCC3)NC1c1ccccc1O (stereo not given) | 432 | -5.1% (inactive) | -1.6% (inactive) | 97.6 | -128% (inactive) | 136 | 1.59 | -1.82 | 0.821 | -2.59% (inactive) | -0.47 (inactive) | -0.000117 (inactive) | 0.00476 (inactive) | 0.00402 (inactive) | inactive | 15.4% (inactive) | -8.68% (inactive) | -24.4% (inactive)

— PubChem BioAssay
